# PubChem BioAssay AID588456 (National Center for Advancing Translational Sciences (NCATS), 2011)
# About 55 (0.01%) of roughly 390,000 compounds were called active. Calls come from the whole dose curve; as a rule, active = well fitted inhibition curve with a large enough effect; inconclusive = small, poorly fitted or top-dose-only effect; inactive = no such curve, though single readings can be large or run the other way. These entries were drawn from the full list.
# Target: Thioredoxin reductase 1, cytoplasmic (Rattus norvegicus) (UniProt O89049)
# Sequence (O89049 whole entry, looked up): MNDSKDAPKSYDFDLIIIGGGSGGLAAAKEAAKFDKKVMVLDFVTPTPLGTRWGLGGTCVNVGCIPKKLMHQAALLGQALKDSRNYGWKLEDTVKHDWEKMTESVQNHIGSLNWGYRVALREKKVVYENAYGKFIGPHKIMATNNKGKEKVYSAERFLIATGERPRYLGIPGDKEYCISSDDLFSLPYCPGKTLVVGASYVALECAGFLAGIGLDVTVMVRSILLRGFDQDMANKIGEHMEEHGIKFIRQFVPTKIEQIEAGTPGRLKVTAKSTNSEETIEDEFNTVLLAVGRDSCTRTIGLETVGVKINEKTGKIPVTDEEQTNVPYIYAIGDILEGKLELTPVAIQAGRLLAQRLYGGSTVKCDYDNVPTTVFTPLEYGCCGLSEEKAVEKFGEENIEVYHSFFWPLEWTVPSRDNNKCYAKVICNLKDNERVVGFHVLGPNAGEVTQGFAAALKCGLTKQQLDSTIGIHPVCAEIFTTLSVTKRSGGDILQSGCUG
# Assay: qHTS Assay for Substrates of Mammalian Selenoprotein Thioredoxin Reductase 1 (TrxR1): qHTS; note: nearly all actives have a fitted effect of over 50% in size
# Details: purified TrxR1 substrate turnover, NADPH consumption readout; series mostly up to 114 µM; activity change, negative = substrate turnover: at the top concentration
# From the text: The selenoprotein thioredoxin reductase (TrxR; EC 1.8.1.9) is a FAD containing homodimeric pyridine nucleotide-disulfide oxidoreductase with many cellular roles. Together with NADPH and its prime substrate thioredoxin (Trx), the enzyme forms the core of the Trx system. The mammalian Trx system exerts a wide spectrum of functions including redox regulation, antioxidant defense, regulation of transcription factors as well as support of cell growth and replication. Many of these functions involve the reduction of Trx, which may subsequently reduce a number of different substrates including ribonucleotide reductase, peroxiredoxins or NFkB. Mammalian TrxR itself also has a broad substrate specificity, reducing both protein and non-protein substrates, including low molecular weight compounds such as dehydroascorbate, lipoic acid, ubiquinone, and juglone. In addition, several drugs in clinical use for anticancer treatment are indeed known to target TrxR1.
# This BioAssay is a validation of an NADPH fluorescence-based, dual-purpose qHTS rTrxR1 assay designed to find potential inhibitors and substrates of rTrxR1. For this particular BioAssay, actives are potential substrate. See related BioAssay for inhibition data deposition.
# NIH Molecular Libraries Probe Production Network [MLPCN]
# NIH Chemical Genomics Center [NCGC]
# Assay Provider: Elias Arner, Karolinska Institute
# Assay protocol: 2 uL of reagents (buffer in column 4 as negative control and 90 nM rTrxR1 in columns 1-3 and 5-48) were dispensed into Greiner black solid-bottom 1,536-well assay plates, followed by 1 uL of NADPH (400 uM final concentration) to each well. The plates were centrifuged at 1000 rpm for 15 seconds and subsequently incubated for 5 min at room temperature (~22 deg C) to allow for rTrxR1 reduction. Compounds (23 nL) were then transferred via Kalypsys pin tool equipped with 1536-pin array (10 nL slotted pins, V&P Scientific, San Diego, CA). In addition, a duplicate 2-fold serial dilution of the control compounds auranofin, a known gold-based TrxR1 inhibitor, and juglone (5-hydroxy-1,4-naphthoquinone), a natural TrxR1 substrate, were pin-transferred to columns 2 and 3, respectively. After incubation for 15 min at room temperature (~22 deg C), 1 uL of selenite (400 uM final concentration) were dispensed to each well. The plate was immediately transferred to a ViewLux high-throughput CCD imager (PerkinElmer), wherein kinetic measurements of NADPH fluorescence (Ex 340 nm, Em 450 nm) were acquired (8 minute kinetic read, see Table 1). Read 1 was utilized to assess the capacity of a compound to serve as an rTrxR1 substrate, i.e. a decrease in NADPH fluorescence compared to the no-compound background is an indication of a substrate behavior for that particular compound. For inhibitory activity of a compound, delta values, computed as the difference in fluorescence intensity between the first and last reads of an 8-minute time kinetic window, were used. All reagents were diluted in an assay buffer consisting of 50 mM Tris-HCl, pH 7.5, 2 mM EDTA, and 0.01% Tween-20.
# Throughout the screen, reagent bottle and all liquid lines were made light-tight to minimize reagent degradation. All screening operations were performed on a fully integrated robotic system (Kalypsys, San Diego, CA) containing one RX-130 and two RX-90 anthropomorphic robotic arms (Staubli, Duncan, SC). Library plates were screened starting from the lowest and proceeding to the highest concentration, and a 'double-pinning' step of the highest concentration was required to access higher concentrations of compounds. Vehicle-only plates, with DMSO being pin-transferred to the columns 5-48, were inserted uniformly at the beginning and the end of each library in order to monitor and record any shifts in the background, which can be affected by reagent dispensers or loss in enzyme activity over time. […]
# % is set by controls: 0 for no effect and ±100 for the full control effect.
row,Compound,"activity change, negative = substrate turnover"
1,Cc1nnc(SCC(=O)NCc2ccccc2Cl)c2nn(-c3ccccc3)c(C)c12,-2.94% (inactive)
2,Brc1cccc[n+]1Cc1cccc(C[n+]2ccccc2Br)c1,-9.86% (inactive)
3,COc1cc2[nH]c(=O)n(Cc3ccc(C(=O)NCc4ccc(C)cc4)cc3)c(=O)c2cc1OC,3.98% [at 2.29 µM] (inactive)
4,CN(C)c1ccc(/C=N\Nc2ccc([N+](=O)[O-])cc2[N+](=O)[O-])cc1Cl,-5.6% (inactive)
5,COc1cc2nc(Cl)nc(NC3CC3)c2cc1OC,-7.58% (inactive)
6,Cc1nnc(C)n1-c1ccc(C(=O)Nc2cccc(Br)c2)cc1,0.591% [at 57.1 µM] (inactive)
7,Cc1ccc(C=O)cc1Cl,7.59% (inactive)
8,Cc1ccc(-c2nnc3ccc(SCC(N)=O)nn23)cc1,11.6% (inactive)
9,CN(C)c1ccc(C=Nc2ccc(/C=C/c3ccnc4ccccc34)cc2)cc1,-26.7% (inactive)
10,Cc1nnc(NCc2ccccc2)c2c1nnn2Cc1ccc(F)cc1,-11.2% (inactive)
11,CN(C)c1ccc(/C=C/c2sc3ccccc3[n+]2CCCCBr)cc1,-1.1% (inactive)
12,CC(C)(C(=O)NO)c1ccccc1,7.41% (inactive)
13,O=C1O/C(=C\c2ccc(O)cc2)C(O)=C1c1ccc(O)cc1,-5.92% (inactive)
14,NC1CCN(O)C1=O (configuration not stated),6.14% [at 57.1 µM] (inactive)
15,C=COC(=O)N1CCN(/[N+]([O-])=N/Oc2ccc([N+](=O)[O-])cc2[N+](=O)[O-])CC1,10.5% [at 0.457 µM] (inactive)
16,O=C(O)c1c(Br)c(Br)c(Br)c(Br)c1C1c2ccc(O)cc2Oc2cc(O)ccc21,-0.493% (inactive)
17,O=C(NCCCO)C(=O)Nc1c2c(nn1-c1ccc(F)cc1)CSC2,-2.34% [at 57.1 µM] (inactive)
18,C(=Nc1ccc(/C=C/c2ccnc3ccccc23)cc1)c1cc2c3c(c1)CCCN3CCC2,-2.53% (inactive)
19,Cc1ccc2nc3c(cc(C(=O)NC4CCCCC4)c(=N)n3C(C)C)c(=O)n2c1,203% (inactive)
20,Cc1ccc(CN(C(=O)COc2ccc(Cl)cc2C)C2CCS(=O)(=O)C2)o1 (configuration not stated),-0.557% (inactive)
21,CCOc1n[nH]c(-c2ccccc2)n1,-11% (inactive)
22,COc1ccc(CCNC(=O)CCCCn2c(=O)c3ccccc3n(Cc3ccccc3C)c2=O)cc1OC,-7.44% (inactive)
23,CS(=O)c1ccc(/C=C2\C=Cc3ccccc32)cc1 (configuration not stated),1.35% [at 0.0914 µM] (inactive)
24,COc1ccccc1NC(=O)C1=C(C)Nc2ncnn2C1c1sccc1C (configuration not stated),3.43% [at 57.1 µM] (inactive)
25,Cc1ccc(C2C=C(c3ccc(Cl)cc3)Nc3nc(NC(=O)CCC(=O)O)nn32)cc1 (configuration not stated),19% [at 57.1 µM] (inactive)
26,C/C=C/NNC(=O)Cc1ccc(OC)cc1,4.71% (inactive)

row,Compound,"activity change, negative = substrate turnover"
1,CCOC(=O)c1ccc(NC(=O)CCS(=O)(=O)c2ccc3c(c2)oc(=O)n3C)cc1,2.83% (inactive)
2,COCCCNC(=O)c1ccc(NC(=O)c2nsc3ccccc23)cc1,1.31% [at 57.1 µM] (inactive)
3,CC1(C)C=Cc2c(ccc(C(=O)/C=C/c3ccccc3)c2O)O1,6.76% (inactive)
4,CCN(CC)/[N+]([O-])=N/OCOC(=O)Cc1c(C)n(C(=O)c2ccc(Cl)cc2)c2ccc(OC)cc12,12.6% [at 0.457 µM] (inactive)
5,CC(=O)/C(C)=N/O,3.07% [at 57.1 µM] (inactive)
6,COc1ccc(CN(Cc2ccccc2)C(=O)c2ccc(O)cc2)cc1COc1ccc(NC(C)=O)cc1,-9.25% (inactive)
7,O=C(CSc1nc2c(c(=O)[nH]1)CN(Cc1ccc(F)cc1)CC2)Nc1ccccc1Cl,17.6% (inactive)
8,O=C(COc1ccccc1)OCc1cc(=O)n2nc(-c3cccs3)sc2n1,0.495% [at 57.1 µM] (inactive)
9,Cc1cccc(NC(=O)COC(=O)c2ccccc2OCc2cccc(Br)c2)c1,-1.38% (inactive)
10,CN(C)C1=C2C=CC=CC2/C(=C2/C=Cc3ccccc32)C=C1 (configuration not stated),-4.06% (inactive)
11,CSc1nc(-c2ccccc2Cl)nc2c1Cc1c(CO)cnc(C)c1O2,-7.75% (inactive)
12,CN(C)c1ccc(/C=C/c2sc3ccccc3[n+]2C)cc1,-3.98% (inactive)
13,Cc1cccc(NC(=O)c2ccc3nc(C(C)C)oc3c2)c1C,4.38% [at 57.1 µM] (inactive)
14,O=C(Nc1ccccc1C(F)(F)F)c1nc(S(=O)(=O)Cc2ccccc2F)ncc1Cl,-1.77% (inactive)
15,CN(C)c1ccc(/C=C/C=C/c2ccnc3ccccc23)cc1,-10.2% (inactive)
16,CCCCCCC1(C)NC(c2ccc3c(c2)OCO3)=CC(c2ccccc2O)N1 (configuration not stated),-0.425% (inactive)
17,SCc1nc2ccc(Cl)cc2[nH]1,6.82% (inactive)
18,Cc1ccc2nc(COc3cccc(NC(=O)Nc4ccc(C)c(Cl)c4)c3)cc(=O)n2c1,4.87% [at 57.1 µM] (inactive)
19,O=C1C[C@H]2C=CCc3cccc(c32)CN1Cc1ccccc1,1.88% (inactive)
20,O=C1CCC[C@@H]2C[C@@]3(C[C@@H]4CCN1[C@H]24)Nc1ccccc1NC3=NCc1ccccc1,0.601% (inactive)
21,CCCCOc1ccc(CN2C(=O)C(=O)c3cc(Br)cc(C)c32)cc1OC,-13.6% (inactive)
22,CCN(CC)c1ccc(/C=C/c2c(C)cnc3ccc(C)cc23)cc1,0.74% (inactive)
23,CCOc1ccc(CCNC(=O)Cn2nc(CC)n3c(cc4sc(CC)cc43)c2=O)cc1OCC,5.63% (inactive)
24,CCC(C)N(c1ccc(/C=C/c2ccnc3ccccc23)cc1)C(C)CC (configuration not stated),-24.3% (inactive)
25,O=C(COc1ccccc1C(=O)Nc1ccccc1)Nc1cccc(F)c1,-2.82% (inactive)
26,CCCCOc1ccc(C(=O)NO)cc1,7.06% (inactive)
